Consider 98 molecules from PubChem BioAssay AID504329 (Southern Research Specialized Biocontainment Screening …, 2011).

Broadly, the inhibition is the relative decrease from the control value, in per cent.

The campaign covered roughly 340,000 compounds. About 1,000 (0.29%) were called active. Only a sample is shown. Entries with a potency or affinity are not part of this list. Unmarked numbers belong to inactive results. Rule as the data show it: inconclusive = inhibition above about 27% without an active follow-up result; inactive = below that.

The assay in a line: NS1A inhibition, H1N1 influenza, cell based functional assay (AID 504329). The note with it: percent inhibition, at 12.5 µM, hits give high values.
With `Cc1ccc(CNC(=O)CCC2CCCN(Cc3c(C)nn(C(C)C)c3C)C2)o1` (stereo not drawn), the inhibition was 7.13%.

For `Cc1ccc(Cn2c(C(CO)Nc3nc(-c4ccc(Cl)c([N+](=O)[O-])c4)cs3)nc3ccccc32)cc1` (stereo not drawn), the inhibition is 1.74%.

In the case of `O=C(Cc1cccs1)Nc1nnc(SCC(=O)NC2CCCCC2)s1`, the inhibition was 3.29%.

With `Cc1nnc(-c2ccccc2)nc1N(C)C`, the inhibition was -13.6%.

On to `CC(C)Nc1nc(-c2ccccc2)nnc1-c1ccccc1`, for which the inhibition was -7.91%.

Turning to `c1ccc(-c2nc(NC3CCCC3)c3ccccc3n2)cc1`, the inhibition was -1.14%.

With `C=CCNc1cc(C(F)(F)F)nc(-c2ccccn2)n1`, the inhibition is -12.7%.

Regarding `C=CCNc1nc(-c2ccccc2)c(C(=O)OCC)cc1C#N`, the inhibition is 10.4%.

`CCN(CC)c1nc(-c2ccccn2)nc(-c2ccccc2)c1C#N`: the inhibition is 2.62%.

Consider `Oc1ccccc1-c1nc(NC2CCCC2)c2ccccc2n1`, for which the inhibition was -9.82%.

On to `CC(C)Nc1nc(-c2ccccn2)nc(-c2ccccc2)c1C#N`, for which the inhibition was 1.07%.

Regarding `CC(C)c1ccc(NC(=S)Nc2ccc3[nH]c(=O)[nH]c3c2)cc1`, the inhibition was 1.94%.

Consider `Cc1ccc(S(=O)(=O)N2CCOCC2)cc1NS(=O)(=O)c1ccc(F)c(F)c1`, for which the inhibition was -3.51%.

As to `Cc1c(C(=O)Nc2ccccc2)c2cc(O)ccc2n1Cc1ccccc1`, the inhibition is -3.07%.

Take `O=C1CCCN1CCC1CCN(C2CC(=O)N(Cc3ccc(N4CCCC4=O)cc3)C2=O)CC1` (stereo not drawn): the inhibition was 18.3%.

As for `COc1ccc(OC)c(C(=O)CN2CCN(S(=O)(=O)c3ccc(Br)cc3)CC2)c1`, the inhibition is 0.97%.

Regarding `NC(=O)c1nsc(C(=O)N(c2ccc(F)cc2)C(C(=O)NC2CCCC2)c2ccncc2)c1N` (stereo not drawn), the inhibition is 7.29%.

`CC1CCC2(CC1)C(Nc1cccc(Cl)c1)=NC(=S)N2CC#N` (stereo not drawn): the inhibition is 11.2%.

Consider `NC(=O)c1c(NC(=O)Cn2nc(C(=O)O)c3ccccc3c2=O)sc2c1CCC2`, for which the inhibition is 0.19%.

In the case of `CCOC(=O)c1c(NC(=O)CSc2nncn2C)sc(C)c1C`, the inhibition is -1.87%.

For `COc1cnc(-c2ccccn2)nc1Oc1ccccc1`, the inhibition was 10.4%.

`COc1ccc(Oc2nc(-c3ccccn3)ncc2OC)cc1`: the inhibition is 7.31%.

On to `Cc1nc2c(C)cccc2c2c1COC2`, for which the inhibition is -0.38%.

Take `CCOC(=O)c1sc(NC(=O)CSc2nc3c(cc2C#N)CCCCC3)c(C#N)c1C`: the inhibition was 0.28%.

Turning to `Cc1c(NC(=O)c2ccc(C(=O)Nc3c(C)n(C)n(-c4ccccc4)c3=O)cc2)c(=O)n(-c2ccccc2)n1C`, the inhibition was 11.8%.

On to `CCCCC[C@H]1CN(C2CCCCC2)C(=O)[C@@H]1CC(=O)NCc1ccccc1`, for which the inhibition was -4.52%.

With `Cc1ccc2[nH]c3nc(SCC#N)nnc3c2c1`, the inhibition was 3.03%.

On to `Cc1ccc2[nH]c3nc(N/N=C/c4cccc(O)c4)nnc3c2c1`, for which the inhibition is 5.99%.

Take `Cc1ccc(C)c(N(C)S(=O)(=O)c2ccc3[nH]cc(C(=O)NCCN4CCOCC4)c(=O)c3c2)c1`: the inhibition was 13.2%.

For `O=[N+]([O-])c1ccc2c(c1N1CCCCC1)=NC1(CCCCC1)[N+]=2[O-]`, the inhibition is -7.13%.

As to `CCCCNc1nc(N)ncc1[N+](=O)[O-]`, the inhibition is -2.32%.

For the molecule `CCCCNc1c([N+](=O)[O-])cc(C(=O)O)cc1[N+](=O)[O-]`, the inhibition was 25.7%.

For the molecule `[O-][N+]1=c2ccc(Nc3ccccc3)cc2=NC12CCCCC2`, the inhibition is 16.6%.

As for `Cc1noc(C)c1S(=O)(=O)N1CCC(C(=O)O)CC1`, the inhibition is -5.05%.

Consider `CC1(C)CC(CCN)(Cc2ccccc2Cl)CCO1` (stereo not drawn), for which the inhibition is -1.58%.

Turning to `COc1ccccc1N1CCN(C(=O)c2c(-c3c(F)cccc3Cl)noc2C)CC1`, the inhibition is -1.81%.

With `CN1CCN(c2cccc3c2C(=O)c2ccccc2C3=O)CC1`, the inhibition is 4.2%.

`N#Cc1c(Cl)cccc1N1CCCC1`: the inhibition is -9.33%.

Consider `O=C1c2ccccc2-c2c1cccc2C(=O)N1CCOCC1`, for which the inhibition was -11.9%.

As to `O=C1c2ccccc2C(=O)c2cc(N3CCCCC3)ccc21`, the inhibition is -3.43%.

Regarding `CCOc1ccc2noc3c2c1C(=O)c1ccccc1-3`, the inhibition is 7.74%.

Turning to `Nc1ccccc1N1CCOCC1`, the inhibition was 0.99%.

Take `O=C1c2ccccc2-c2onc3ccc(Oc4ccccc4)c1c23`: the inhibition is 11.9%.

As to `O=C1C(Cl)=C(N2CCCCC2)C(=O)N1c1ccccc1Cl`, the inhibition is -3.44%.

With `O=C(N1CCCC1)C12CC3CC(CC(C3)C1)C2`, the inhibition was -8.92%.

Take `CCCOc1ccc(C(=O)OCC(=O)c2c(N)n(C)c(=O)n(C)c2=O)cc1OCC`: the inhibition is -1.83%.

`CCN(CC(=O)NC(=O)NCc1ccccc1)CC(=O)Nc1cc(Cl)ccc1C`: the inhibition was -8.38%.

Regarding `CC(C)Cn1c(N)c(C(=O)COC(=O)c2c(F)cccc2F)c(=O)n(C)c1=O`, the inhibition was -5.45%.

As for `Cc1ccc(CCNC(=O)c2ccc(CS(=O)(=O)Cc3ccc(F)cc3)o2)cc1`, the inhibition is 2.69%.

With `O=C(NNc1cccc([N+](=O)[O-])c1)/C(=C\c1cccnc1)NC(=O)c1ccccc1`, the inhibition is 9.25%.

With `COc1cc(CN(CC(C)C)S(=O)(=O)c2ccccc2Br)cc(OC)c1`, the inhibition is -4.89%.

As to `Cc1ccc(NC(=O)c2cccc(S(=O)(=O)NCc3ccccc3)c2)nc1`, the inhibition is -4.84%.

`CCN(CC(=O)Nc1ccccc1OC)C(=O)CSCc1ccc(C)cc1`: the inhibition is 1.31%.

Consider `COc1cc(-c2nc(CN3CCN(CC(C)C)C(=O)[C@@H]3C)c(C)o2)ccc1F`, for which the inhibition was 8.73%.

With `CCNc1ccccc(-c2ccc3ccccc3n2)c1=O`, the inhibition is -10%.

`COc1ccccc1N1CCN(Cc2ccccc2)CC1`: the inhibition was -11.8%.

As for `CC(=C1C(=O)c2ccccc2C1=O)N1CCN(Cc2ccccc2)CC1`, the inhibition is -9.47%.

Consider `O=C1C=C(N2CCOCC2)c2ccccc2C1=O`, for which the inhibition is -1.26%.

For the molecule `CC(=O)N(C)c1ccc(N2CCOCC2)c2c1C(=O)c1ccccc1C2=O`, the inhibition is 16.8%.

As to `O=C1c2ccccc2-c2onc3ccc(NCc4ccco4)c1c23`, the inhibition is 26%.

As for `O=C(O/N=C/c1ccc(Br)cc1)c1ccc(F)cc1`, the inhibition is 5.19%.

On to `CCC(C)N(C(=O)COC(=O)CSc1ccc(C)c(C)c1)C1CCS(=O)(=O)C1` (stereo not drawn), for which the inhibition is -5.16%.

With `COc1ccc2[nH]c(C(=O)NCc3ccccc3)cc2c1`, the inhibition was 15.2%.

In the case of `Clc1ccccc1-c1ccc2ncnc(NCc3cccs3)c2c1`, the inhibition was 9.25%.

As for `Cc1nc(N2CCCCC2)c2ccsc2n1`, the inhibition was -1.56%.

For the molecule `Cc1ccc(CN2C(=O)C(=O)c3cc(C)ccc32)cc1`, the inhibition was 3.72%.

For `Oc1c(C(c2ccc(Cl)cc2)N2CCCC2)cc(Cl)c2cccnc12` (stereo not drawn), the inhibition was -6.42%.

Regarding `CCN1CCN(C(c2ccc(C(F)(F)F)cc2)c2ccc3cccnc3c2O)CC1` (stereo not drawn), the inhibition was 16.8%.

On to `CN1CCN(C(c2ccccn2)c2cc(Cl)c3cccnc3c2O)CC1` (stereo not drawn), for which the inhibition is 14.5%.

Consider `CN1CCN(C(c2ccc(Cl)cc2)c2cc(Cl)c3cccnc3c2O)CC1` (stereo not drawn), for which the inhibition is 2.9%.

Take `CN1CCN(C(c2ccc(F)cc2)c2ccc3cccnc3c2O)CC1` (stereo not drawn): the inhibition is 7.02%.

For the molecule `Cc1ccc(C(c2cc(Cl)c3cccnc3c2O)N2CCN(C)CC2)cc1` (stereo not drawn), the inhibition is 5.08%.

In the case of `CCCCn1c(N)c(N(CCOC)C(=O)COC(=O)COc2c(C)cccc2C)c(=O)[nH]c1=O`, the inhibition is -13%.

In the case of `CC(C)(C)c1cc(NC(=O)CSc2nncs2)n(-c2ccccc2)n1`, the inhibition is 1.18%.

Turning to `Cc1cc(C(=O)NC(Cc2c[nH]c3ccccc23)C(=O)O)c(C)o1` (stereo not drawn), the inhibition is 1.37%.

For the molecule `COc1ccc(S(=O)(=O)Nc2ccc3c(c2)N(C(C)=O)CCC3)cc1OC`, the inhibition was 4.6%.

Consider `O=C(CNS(=O)(=O)c1ccc(F)cc1)N1CCN(c2ccc(F)cc2)CC1`, for which the inhibition was -9.78%.

Turning to `COc1ccc(C(=O)c2sc(Nc3ccc(NC(C)=O)cc3)nc2C)cc1`, the inhibition is -2.13%.

As to `CN(C)c1ccc(C=C2C=Cc3ccccc32)cc1`, the inhibition was 11.1%.

On to `CN(C)c1ccc(/C=C2\CCCCC2=O)cc1`, for which the inhibition is 12.2%.

`COc1cc(C(=O)N=c2sccn2C)c([N+](=O)[O-])cc1OC`: the inhibition is -1.77%.

Turning to `O=C(Cn1nnc(-c2ccccc2)n1)N1CCN(c2ccc(F)cc2)CC1`, the inhibition was 11.4%.

As for `COCCCNC(=S)NNC(=O)c1csc(C)n1`, the inhibition is -15.3%.

On to `S=C(NCc1ccccn1)Nc1ccc(Cl)c(Cl)c1`, for which the inhibition was 1.31%.

For `CC(C)C(=O)NNC(=O)c1ccccn1`, the inhibition is -2.86%.

Consider `COCCCNC(=S)NNC(=O)c1cccnc1`, for which the inhibition is -5.08%.

With `Cc1cccc(NC(=O)NNC(=O)c2ccccn2)c1`, the inhibition was 0.66%.

Turning to `COc1ccc(C(=O)NNC(=O)c2ccccn2)cc1`, the inhibition is -9.69%.

As for `COC(=O)c1nc2n(n1)C(c1ccc(OC)c(OC)c1)C(C(=O)OC1CCCCC1)=C(C)N2` (stereo not drawn), the inhibition is 1.19%.

`Cc1nnc(NC2CCCCC2)[nH]c1=O`: the inhibition is -4.74%.

As for `COc1ccc(NS(=O)(=O)c2ccc(C(=O)N3CCN(Cc4ccccc4)CC3)cc2)cc1`, the inhibition was 11.9%.

Turning to `Cc1onc(-c2c(F)cccc2Cl)c1C(=O)c1ccccc1`, the inhibition was 20%.

For `O=C(NCC(c1ccco1)N1CCc2ccccc2C1)c1cccc([N+](=O)[O-])c1` (stereo not drawn), the inhibition is -12.3%.

Consider `COc1ccccc1/C=C1\C(=O)NC(=S)N(c2ccccc2)C1=O`, for which the inhibition is -27.6%.

In the case of `Cn1c(=O)c2c(nc(NCc3ccccc3)n2C)n(C)c1=O`, the inhibition is 1.83%.

On to `O=C(Nc1csnn1)OCc1ccccc1`, for which the inhibition is -22.9%.

Take `Cc1[nH]c2ccccc2c1/C=N/O`: the inhibition is -0.17%.

On to `Cc1[nH]c2ccccc2c1/C=N/n1cnnc1`, for which the inhibition was -3.32%.
